Source: PubChem BioAssay AID2685 (National Center for Advancing Translational Sciences (NCATS), 2010)
The whole screen tested about 320,000 compounds, of which about 2,100 (0.66%) were called active. Inconclusive results (about 53%) are left out. Calls follow the shape of the dose curve; as a rule, active = well fitted inhibition curve with a large enough effect in the signal ratio, with a control signal flat (not every such curve was filed as active); inconclusive = small, poorly fitted or top-dose-only effect, or effect the other way, or a change in a side signal; inactive = flat fitted curve, though single readings scatter; the % refers to the signal ratio. The sample as a whole holds a higher share of actives than the screen did.

Assay: qHTS Assay for Lipid Storage Modulators in Drosophila S3 Cells;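 as to cell number change: cells counted by Cell Tracker Red CMTPX staining in the red channel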; as to lipid storage change, negative = inhibition: % is scaled to controls: 0 for no effect and ±100 for the full control effect
Conditions: BODIPY lipid droplet fluorescence, 18-24 h, cells fed with added oleic acid; cell number change: measured here: cell count max response; series mostly up to 46.1 µM; lipid storage change, negative = inhibition: at the top concentration
How it was run: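 Drosophila S3 cells got compounds at several concentrations plus oleic acid (400 uM solution). Laser-scanning cytometry with 488 nm excitation read lipid droplets at 500-530 nm and cells at 575-640 nm. Percent activity was relative to 20 uM Triacsin C.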
Potency is read from the fitted curve at half-maximal effect.

| SMILES | lipid storage change, negative = inhibition | cell number change | Potency | outcome |
| --- | --- | --- | --- | --- |
| COCCn1c(SCC(=O)NC(C)c2ccc(F)cc2)nc2ccccc21 (stereo unspecified) | -22.5% (inactive) | 25.2% | – | – |
| Cc1ccc(S(=O)(=O)N(C)C)cc1NC(=O)COC(=O)c1sc2cc(Cl)ccc2c1Cl | – | -27.1% | 1.46 µM (active) | – |
| Cc1onc(-c2ccccc2Cl)c1C(=O)NCCCc1ccccc1 | – | -24% | – | inactive |
| CC1CCCN(S(=O)(=O)c2ccc(NC(=O)CN3CCCCC3)cc2)C1 (stereo unspecified) | -6.48% (inactive) | -3.44% | – | – |
| CCOC(=O)N1CCN(Cc2nnc(-c3ccccc3C)o2)CC1 | 7.17% (inactive) | 3.5% | – | – |
| CCCNc1nc2ccccc2c(=O)[nH]1 | 8.85% (inactive) | -7.59% | – | – |
| CS(=O)(=O)NCCCCNc1ccc(C(F)(F)F)cc1[N+](=O)[O-] | 3.4% (inactive) | 4.42% | – | – |
| O=C(Nc1ccc(Oc2cccnc2)cc1)C1CCN(Cc2cccc(Cl)c2)CC1 | – | 27.9% | – | inactive |
| COc1ccc(-c2csc3ncn(-c4ccccc4)c(=O)c23)cc1OC | 1.51% (inactive) | -7.4% | – | – |
| CC(=O)NNc1[nH]c2c(c(=O)c1[N+](=O)[O-])c(=O)n(C)c(=O)n2C | -5.91% (inactive) | -5.05% | – | – |
| CC(=O)Nc1ccc(S(=O)(=O)N2CCCN(S(=O)(=O)c3ccc(NC(C)=O)cc3)CC2)cc1 | 10.4% (inactive) | -11.8% | – | – |
| O=C(CSc1ccc(-c2ccccn2)nn1)NCc1ccccc1 | 0.589% (inactive) | 3.17% | – | – |
| O=C(CNc1cccc2ccccc12)N/N=C/c1ccc([N+](=O)[O-])o1 | – | -25.8% | 16.4 µM (active) | – |
| CCOC(=O)Cn1nnc(-c2ccc(OCC(C)C)cc2)n1 | -1.83% (inactive) | -1.1% | – | – |
| CCN1C(=O)[C@H]2[C@@H](c3ccc(-c4ccc(OC)cc4)cc3)N[C@@](CC(C)C)(C(=O)OC)[C@H]2C1=O | -25.2% (inactive) | 12.8% | – | – |
| COc1ccc(NC(=O)CC2C(=O)NC3CCCCC3N2C(=O)c2ccc(F)cc2)cc1 (stereo unspecified) | – | 6.58% | – | inactive |
| CCCCC(CC)C(=O)Nc1ccc(Nc2ccccc2)cc1 (stereo unspecified) | – | -8.16% | – | inactive |
| CC(=O)N1N=C(c2ccncc2)OC12CCCCCC2 | 5.71% (inactive) | 5.48% | – | – |
| COC(=O)C1=C(C)N(C)C(=O)NC1c1ccccc1 (stereo unspecified) | – | -9.2% | 29.1 µM (active) | – |
| COc1cccc(NC(=O)C(=O)NCCC2CCCCN2S(=O)(=O)c2ccccc2)c1 (stereo unspecified) | – | -3.85% | 9.2 µM (active) | – |
| CCOc1ccc(NC(=O)c2cc(S(=O)(=O)N3CCOCC3)cs2)cc1 | -20% (inactive) | -10.9% | – | – |

| SMILES | lipid storage change, negative = inhibition | cell number change | Potency | outcome |
| --- | --- | --- | --- | --- |
| CC(OC(=O)CCCc1nc2ccccc2s1)C(N)=O (stereo unspecified) | – | 18.5% | 23.1 µM (active) | – |
| CCOC(=O)C1CCN(CC(O)COCc2ccc3c(c2)OCO3)CC1 (stereo unspecified) | 6.44% (inactive) | – | – | – |
| CC(C)CNC(=O)c1ccc(Cl)c(Cl)c1 | 11.7% (inactive) | -14.4% | – | – |
| COc1ccc(/C=C(\C#N)C(=O)NCc2ccccc2)cc1 | 3.79% (inactive) | -4.49% | – | – |
| CCCCCCCc1c(O)nc(SCCN2CCOCC2)[nH]c1=O | 15% (inactive) | 2% | – | – |
| O=C(Nc1ccc(N2CCOCC2)cc1)c1cccnc1 | 6.23% (inactive) | 3.28% | – | – |
| COc1cccc(C(=O)NCCS(=O)(=O)NCCc2ccc(OC)c(OC)c2)c1 | – | – | – | inactive |
| O=[N+]([O-])/C=C/c1cn(Cc2ccc(F)cc2)c2ccccc12 | – | -17.9% | 20.6 µM (active) | – |
| CCn1cc(CN2CCN(Cc3ccc(OC)c(C)c3C)C(CCO)C2)c(C)n1 (stereo unspecified) | 24% (inactive) | 2.86% | – | – |
| C=CCN1C(=O)C2(OCCCO2)c2ccccc21 | -18.8% (inactive) | 7.72% | – | – |
| Cc1ccc(-c2nnn(CC(=O)N(Cc3ccco3)C(C(=O)NC(C)(C)C)c3cccs3)n2)o1 (stereo unspecified) | -15.4% (inactive) | -15.2% | – | – |
| O=C1CC(C(=O)Nc2ccc(C(=O)O)cc2)C(c2ccccc2)O1 (stereo unspecified) | – | -9.22% | – | inactive |
| COc1ccccc1C(=O)C1CCCN(Cc2cccc3nccnc23)C1 (stereo unspecified) | -3.26% (inactive) | 15% | – | – |
| COc1ccccc1OCC(=O)Nc1ccc(Cl)cc1 | -1.36% (inactive) | -13.6% | – | – |
| COc1ccc(NC2CCCN(C(=O)CN3C(=O)c4ccccc4C3=O)C2)cc1OC (stereo unspecified) | – | -13.7% | 18.4 µM (active) | – |
| CN1CCN(C(=O)CCn2c(=O)c3cccn3c3cccnc32)CC1 | – | 17.7% | – | inactive |
| CCOC(=O)c1ccc(NC(=O)c2nc[nH]c2C(=O)N[C@@H](Cc2ccccc2)C(=O)OC(C)(C)C)cc1 | – | -20.1% | 18.4 µM (active) | – |
| CC1=C(C(=O)OC(C)(C)C)C(c2cccs2)NC(=O)N1 (stereo unspecified) | – | 16.7% | – | inactive |
| COc1cn(-c2ccccc2)nc1C(=O)Nc1ccccc1 | – | 5.86% | 0.92 µM (active) | – |
| O=C(NNC(=O)c1ccc(Br)s1)NC1CCCCC1 | 2.2% (inactive) | 8.62% | – | – |
| Cc1ccc(NC(=O)COc2coc(CN3CCc4ccccc4C3)cc2=O)c(C)c1 | – | – | – | inactive [at 0.0737 µM] |
